Compound activity deposited in PubChem BioAssay by National Center for Advancing Translational Sciences (NCATS).
Lassa entry inh: Lassa virus entry inhibition; Lassa virus pseudotype entry inhibition, cell reporter; Potency, µM (doses to about 37.9 µM), inactives show top-dose activity change, negative = inhibition, most hits filed as inhibitors; actives 1.2% (n = 300,000); calls by dose curve; tested in HEK293 cells; note: potency is the fitted concentration of half-maximal effect; nearly all actives have a fitted effect of over 50% in size
HCV inh: blocks hepatitis C virus; Potency, µM (doses to about 41.8 µM), for the others: at the highest dose activity change, negative = inhibition, actives largely listed as inhibitors; Huh7.5.1 HCVcc-Cre infection, luciferase reporter, 44 h; AID 651820; actives 3.4% (n = 340,000); active = well fitted inhibition curve with a large enough effect; inconclusive = small, poorly fitted or top-dose-only effect, or another doubt; inactive = no such curve, though single readings can be large or run the other way; note: potency is the fitted concentration of half-maximal effect
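Antiviral activity was scored by luciferase reporter output from cells infected with HCVcc-Cre (~0.5 moi) in presence of compound, 44 h infection period, cells seeded 1,000/well 4 h prior.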
FMDV antiviral: blocks foot and mouth disease virus | Potency, µM (series often up to 57.9 µM), inactives show top-dose activity change, negative = inhibition, usual class: inhibitors | FMDV antiviral cell-based qHTS | AID 1159524 | actives 1.2% (n = 410,000); calls by dose curve; tested in HEK293T cells; note: read-out not given here; potency is the fitted concentration of half-maximal effect; nearly all actives have a fitted effect of over 45% in size
MARV entry inh: Marburg virus entry inhibition | AID 540276 | actives 1.8% (n = 300,000) | Potency, µM (titrated, usually from 37.8 µM), for inactives: at the top dose activity change, negative = inhibition, usual class: inhibitors | Marburg virus pseudotyped entry inhibition, cell reporter; calls by dose curve; tested in HEK293 cells; note: potency is the fitted concentration of half-maximal effect
HCMV antiviral: blocks human cytomegalovirus replication | activity change, negative = inhibition, % at 57.5 µM | actives 4.5% (n = 410,000) | AID 1259415 | HFF cells, HCMV-luciferase reporter, 72 h; stronger effect = lower value; in the data active = activity change below about -60%; inconclusive = no clear call, values can overlap the other calls; inactive = above about -39%
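Luciferase read-out from HCMV-luciferase-infected HFFs (MOI 1 PFU/cell) 72 h post infection at 37C; compounds added after 16 h cell attachment; activity normalized between buffer-only basal and Salinomycin (10uM) inhibitor controls.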
An asterisk follows results filed as active; [ ] = another dose, or the depositor's remark. Hits are enriched below; roughly 7.9% of the tested compounds scored in any of these assays. % is set by controls: 0 for no effect and ±100 for the full control effect.

O=C(Nc1ccc(S(=O)(=O)Nc2ccc(Cl)cc2)cc1)C1CCCO1 (configuration not stated) was read as Lassa entry inh inconclusive, HCV inh 22µM*, FMDV antiviral 2%, MARV entry inh -14% and HCMV antiviral -24.
For COc1ccc(-c2cc(C(=O)Nc3c(C)nn(Cc4ccc(C)cc4)c3C)no2)cc1OC the results were Lassa entry inh -16%[46.1 µM], FMDV antiviral 0%, MARV entry inh inconclusive and HCMV antiviral -27.
`CCc1cccc(CC)c1NC(=O)COC(=O)C1(c2ccc(Cl)cc2)CCCC1` gave Lassa entry inh 4%, HCV inh 0%, FMDV antiviral -27%, MARV entry inh -10% and HCMV antiviral -36.
Screening CN(CC1CCCCC1)[C@H]1CC[C@@]23CCCN2C(=O)CCC[C@H]3[C@H]1Cc1ccccc1 returned HCMV antiviral -20.
For CCOC(=O)C1=C(C)NC(=S)NC1c1ccc(OCC(=O)N2CCCCC2)cc1 (configuration not stated) the results were Lassa entry inh -12%[46.1 µM], HCV inh -10%, FMDV antiviral -10%, MARV entry inh -2%[46.1 µM] and HCMV antiviral -10.
`CCOC(=O)N1CCC(NC(=O)c2ccc3c(c2)N=C(C)c2c(C)ccc(C)c2S3)CC1` gave HCV inh inconclusive, FMDV antiviral -24% and HCMV antiviral -93*.
`CCOc1ccccc1NC(=O)N1CCC2(CC1)Oc1ccccc1C(=O)N2Cc1ccccc1F` gave FMDV antiviral -25%, MARV entry inh inconclusive and HCMV antiviral -6.
Screening COc1cccc(C(=O)NCCCNC(=O)c2cccc(OC)c2)c1 returned Lassa entry inh inconclusive, HCV inh 11%, FMDV antiviral -8%, MARV entry inh 11%[46.1 µM] and HCMV antiviral -4.
Cn1c(N2CCN(S(=O)(=O)c3ccc(Cl)cc3)CC2)nc2ccccc21 was read as Lassa entry inh -24%, HCV inh -27%, FMDV antiviral inconclusive, MARV entry inh -22%[46.1 µM] and HCMV antiviral -61*.
Screening COc1ccc2c(c1OC)CN(C)CCc1cc3c(cc1C(O)C2)OCO3 (configuration not stated) returned Lassa entry inh 5%, HCV inh -21%, FMDV antiviral inconclusive and MARV entry inh -3%[46.1 µM].
O=C(COC(=O)c1c2c(nc3ccccc13)CCN(Cc1ccccc1)C2)Nc1c(F)cccc1F was read as Lassa entry inh inconclusive, HCV inh inconclusive, FMDV antiviral -15%, MARV entry inh inconclusive and HCMV antiviral -96*.
Screening Cc1cc2c(c(-c3cnccn3)c1)OC(CNC(=O)c1c(F)cccc1Cl)C2 (configuration not stated) returned FMDV antiviral -13%.
`CN(C)CCCN(C(=O)c1ccc(Br)s1)c1nc2cc3c(cc2s1)OCO3` gave HCV inh inconclusive, FMDV antiviral -23% and HCMV antiviral -103*.
Screening CN(c1ccc(C(=O)N2CCCCCC2)cc1)S(=O)(=O)c1ccc(Cl)cc1 returned Lassa entry inh inconclusive, FMDV antiviral inconclusive, MARV entry inh -28% and HCMV antiviral -74*.
Screening Cc1ccc(S(=O)(=O)N2C[C@H]3n4c(=O)ccc(=O)n4C[C@H](OC(=O)NCc4ccccc4)[C@@]3(O)C2)cc1 returned FMDV antiviral 0% and HCMV antiviral -61*.
Screening COc1ccccc1Cn1cc(C(=O)c2ccc(Cl)cc2)c(=O)c2ccccc21 returned Lassa entry inh inconclusive, FMDV antiviral 0%, MARV entry inh inconclusive and HCMV antiviral -101*.
`CCc1ccc(/C=C2\SC(=S)N(CCC(=O)Nc3cc(C)on3)C2=O)cc1` gave Lassa entry inh -2%, HCV inh 6%, FMDV antiviral inconclusive, MARV entry inh -5%[46.1 µM] and HCMV antiviral inconclusive.
Screening O=C(NCc1cccs1)C(=O)c1cn(CC(=O)N2CCCC2)c2ccccc12 returned Lassa entry inh 7%, HCV inh -8%, FMDV antiviral 12%, MARV entry inh 17% and HCMV antiviral 0.
Screening CCOC(=O)c1ccc(N=C2SC(C(=O)Nc3ccc(C(=O)O)cc3)CC(=O)N2Cc2cccs2)cc1 (configuration not stated) returned Lassa entry inh -23%[46.1 µM], HCV inh 28%, FMDV antiviral -21%, MARV entry inh inconclusive and HCMV antiviral -71*.
`O=C1c2sc3nc4ccccc4n3c2C(=O)N1c1ccccc1Cl` gave Lassa entry inh 27%, HCV inh inconclusive, FMDV antiviral -30%, MARV entry inh -21% and HCMV antiviral -13.
Cc1nn(C(=O)c2ccc(Br)cc2)c(C)c1S(=O)(=O)N1CCOCC1 was read as Lassa entry inh 9%[46.1 µM], FMDV antiviral -3% and HCMV antiviral 18.
